Whole data set: some 68,000 sequences, median “fluorescence intensity (a.u.)” near 9,100, cut for the highest 2% near 16,000. The full list was thinned out, with the highest values kept by preference.
Target: OsWRKY34 (Oryza sativa, UniProt Q0JBA9 1-250)
Experiment: protein-binding microarray (RPBM); PBS, 2% BSA, 51.3 ng/ul salmon testes DNA, 50 uM zinc acetate, 200 nM TF, 25 C, 1 h; high values mean tight binding
Settings: protein: recombinant; tags: N-terminal polyhistidine and DsRed monomer fusion (pET32a); label: CyDye5-dUTP incorporated in the synthesized complementary strand; 3' TTTTT single-stranded linker to array surface; dsDNA, one strand shown
How it was run: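 The binding signal for each feature is its fluorescence intensity in arbitrary units. An Axon 4000B scanner was used to read a custom Agilent array that had been made double-stranded with Cy5-dUTP primer extension, blocked with 2% BSA, incubated at 25 °C for 1 h with 200 nM protein in PBS, 2% BSA, salmon testes DNA and 50 µM zinc acetate, and washed. The protein was an N-terminal polyhistidine–DsRed transcription factor fusion from E. coli BL21-CodonPlus, purified on Ni–NTA.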

Sequence of OsWRKY34 (Q0JBA9 entry or part of it): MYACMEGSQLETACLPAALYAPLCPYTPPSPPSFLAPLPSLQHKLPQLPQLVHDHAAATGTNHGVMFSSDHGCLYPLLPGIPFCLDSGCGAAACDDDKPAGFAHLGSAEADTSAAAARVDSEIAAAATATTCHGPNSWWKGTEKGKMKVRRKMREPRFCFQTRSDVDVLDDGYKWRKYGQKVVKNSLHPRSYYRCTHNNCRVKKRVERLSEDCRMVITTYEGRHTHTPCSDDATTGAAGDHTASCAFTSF

Compared with “GTTTCATTGAGATGGTGTCGACGTGGCGGCGTTGACTTAGCGGAGTCACCTAGTGCAG”, “CAATGTTGTCTTGACTTTTTTTTAACGTTTAACCATTTGTCGGAGTCACCTAGTGCAG” is lower in binding signal: 10700 fluorescence intensity (a.u.) for the first, 8940 fluorescence intensity (a.u.) for the second.

Going from “ACACCATTGACTTTTTAGCATATGTTTAACCGTTTGTCTTCGGAGTCACCTAGTGCAG” to “CCGTTGACATTTTATCTAACGTTTGACCATTCGTCTTATTCGGAGTCACCTAGTGCAG”, the binding signal rises from 13900 fluorescence intensity (a.u.) to 15900 fluorescence intensity (a.u.).

Compared with “AGTGTCTTTGACTTTTTGTTTGTAACGTTTGACCATTCGTCGGAGTCACCTAGTGCAG”, “TGACACCGTTGACTTTTTTGTCTAAAGTTTAACCATTCGTCGGAGTCACCTAGTGCAG” is higher in binding signal: 21900 fluorescence intensity (a.u.) for the first, 32400 fluorescence intensity (a.u.) for the second.

First: CCCCGTCGTTGTCGCCACCTACTTCTACCTGCGCGGATTCCGGAGTCACCTAGTGCAG
Second: AATGCAACCATTAAGTTGTCGTTTAGTTGACTTTGTCTACCGGAGTCACCTAGTGCAG
The binding signal of the first is higher: 10800 fluorescence intensity (a.u.) for the first, 8690 fluorescence intensity (a.u.) for the second.

First: CCGCCGTTGACTTTTTGTCTAACGTTTGACCATTCGTCTTCGGAGTCACCTAGTGCAG
Second: CGACTTTGTTTTACCATTGTTTTTTTTGTCTTGTTTTAGTCGGAGTCACCTAGTGCAG
The binding signal of the first is higher: 36200 fluorescence intensity (a.u.) for the first, 10600 fluorescence intensity (a.u.) for the second.

First: GATTCTACTGCCCCGTTGACTAATTGTCTTCGTCAGGATCCGGAGTCACCTAGTGCAG
Second: TAATTGTCTTCGTCAGGATCTTCTGCTAATTGTTTGATTTCGGAGTCACCTAGTGCAG
The binding signal of the first is higher: 17900 fluorescence intensity (a.u.) for the first, 8680 fluorescence intensity (a.u.) for the second.

Compared with “ATACAATCTACTTGAATCGTTTTTTCTTTACTTTTCAGTTCGGAGTCACCTAGTGCAG”, “ACTTAGCAGCACTTGTCCCGTTCTCCTGAAGACAGTCCAACGGAGTCACCTAGTGCAG” is lower in binding signal: 9840 fluorescence intensity (a.u.) for the first, 9480 fluorescence intensity (a.u.) for the second.

Compared with “CAGTAATTGTCACTATCTTATTACACATTATTCTGTCCAGCGGAGTCACCTAGTGCAG”, “TCCTGTCCAGTCTCCACTCGCAAACCCTTCTCGCCGCCATCGGAGTCACCTAGTGCAG” is higher in binding signal: 8060 fluorescence intensity (a.u.) for the first, 10400 fluorescence intensity (a.u.) for the second.

First: GACCGCTTCACCCGCCCAATCAAAACCGTCCATCCATCCCCGGAGTCACCTAGTGCAG
Second: CAGTAACAATCACTCATTCTCAGTATCTGCTACTCCTCTACGGAGTCACCTAGTGCAG
The binding signal of the first is higher: 10300 fluorescence intensity (a.u.) for the first, 8710 fluorescence intensity (a.u.) for the second.

Compared with “CTCCTCTTTGTGTGTAGACTGAAAAGGTGGAAAGTTTACCCGGAGTCACCTAGTGCAG”, “CGCGTAACCCACCCAATGTTTCACTCCTGCAGCACTTGACCGGAGTCACCTAGTGCAG” is lower in binding signal: 9750 fluorescence intensity (a.u.) for the first, 9370 fluorescence intensity (a.u.) for the second.

Going from “CTATATATTTACCCACTGTATACCTCTGTCATGAAAGCATCGGAGTCACCTAGTGCAG” to “CTCGTTTGATCTCTCAGTTGGGAGCATTATTTCTGCGCATCGGAGTCACCTAGTGCAG”, the binding signal falls from 11500 fluorescence intensity (a.u.) to 10800 fluorescence intensity (a.u.).

Compared with “CAACGGCGAATCAACGCCCGAACCGACTCTTTTATCTTTTCGGAGTCACCTAGTGCAG”, “ACAAATTTGTAGCCCGCTGCTCTTCTCTCTCATCTTTTATCGGAGTCACCTAGTGCAG” is lower in binding signal: 9920 fluorescence intensity (a.u.) for the first, 9220 fluorescence intensity (a.u.) for the second.

Compared with “CGTATACCTCGGAGAAGTTCTCATCCGCTGACGTGTCCCGCGGAGTCACCTAGTGCAG”, “TCCCTCGGTCCCATCGTATATATATATACCGTATGTCCCGCGGAGTCACCTAGTGCAG” is lower in binding signal: 19600 fluorescence intensity (a.u.) for the first, 9470 fluorescence intensity (a.u.) for the second.

First: GTCCGCATCTCATCCTTCCGCAAGTCCGTATCTCATCCCTCGGAGTCACCTAGTGCAG
Second: CACCTCACCCTCACCCGCACACGCCGACACCCCGACGCGTCGGAGTCACCTAGTGCAG
The binding signal of the first is higher: 10400 fluorescence intensity (a.u.) for the first, 9390 fluorescence intensity (a.u.) for the second.

First: CTTCTTTCTCAATATGTGATTTTCTTTCCTTAATCTCGTTCGGAGTCACCTAGTGCAG
Second: CTCCGTCGCTGACTGCAACCTCCACCCACACGGCACCCATCGGAGTCACCTAGTGCAG
The binding signal of the first is higher: 8680 fluorescence intensity (a.u.) for the first, 8090 fluorescence intensity (a.u.) for the second.

Compared with “TATCTCTCTCCCGCTGACAACCCGGTCACACCGAACCAACCGGAGTCACCTAGTGCAG”, “CCTCTCACTGCTAGTGCCCCACACCGTTCTTCGCTGCCCACGGAGTCACCTAGTGCAG” is higher in binding signal: 8990 fluorescence intensity (a.u.) for the first, 11800 fluorescence intensity (a.u.) for the second.

Going from “CCTATTCTAACACTGACGGGTGGGTCTCACAGGGTGACTCCGGAGTCACCTAGTGCAG” to “CTAATACGTGGGTCTCACTATTGTCTTCTTGTTTGACTGACGGAGTCACCTAGTGCAG”, the binding signal falls from 16900 fluorescence intensity (a.u.) to 10700 fluorescence intensity (a.u.).

First: TTTGCACACGGGTGACTCGTCTCTTTGTACTCACTCTCTCCGGAGTCACCTAGTGCAG
Second: TCCTCTGTTTTACACTTGCATTCCTATCAGAATCCTATATCGGAGTCACCTAGTGCAG
The binding signal of the first is higher: 9840 fluorescence intensity (a.u.) for the first, 9540 fluorescence intensity (a.u.) for the second.

Compared with “CCCGTCGATCCACCGCGGGGACAAGCTCTAGATCTCTCTCCGGAGTCACCTAGTGCAG”, “CAGGCATGTCCAGTATAGGTGTTATTATATTTTATTATTACGGAGTCACCTAGTGCAG” is higher in binding signal: 8440 fluorescence intensity (a.u.) for the first, 8910 fluorescence intensity (a.u.) for the second.

First: CTCCCTCCTTTTCTAAATGTTTGACACCATTGACTTTTTTCGGAGTCACCTAGTGCAG
Second: CTCCATCCGTTTTAAAATGTTTGACACCGTTGACTTTTTACGGAGTCACCTAGTGCAG
The binding signal of the first is lower: 8470 fluorescence intensity (a.u.) for the first, 27300 fluorescence intensity (a.u.) for the second.

Compared with “TACTCCCTTCTTCCTTAGATGTTTGACACCGTTGACTTTTCGGAGTCACCTAGTGCAG”, “ACTTCTTTAGGCGTTGACTTCTCCCTTTTCCTTTACTATTCGGAGTCACCTAGTGCAG” is lower in binding signal: 16900 fluorescence intensity (a.u.) for the first, 14800 fluorescence intensity (a.u.) for the second.

First: TATACTCCCTCCATTTCAAAATGTTTGACACCGTTGACTTCGGAGTCACCTAGTGCAG
Second: ACTCCCTCCTTCCCTAAATGTTTGACACCGTTGACTTTTTCGGAGTCACCTAGTGCAG
The binding signal of the first is lower: 9590 fluorescence intensity (a.u.) for the first, 19600 fluorescence intensity (a.u.) for the second.

For “TCCCTCTGTTCAAAATGTTTGACACCGTTGACTTTTTAAGCGGAGTCACCTAGTGCAG”, the binding signal was 20700 fluorescence intensity (a.u.).

From article PMC7819943, “Rice protein-binding microarrays: a tool to detect cis-acting elements near promoter regions in rice”
